# Assay results taken from ChEMBL document CHEMBL3988442, “University of Dundee, Small-Polar-MMV Screening Library” (2021).
# For some assays here: Results with a measured potency or affinity are listed apart.
# Legend:
# Parameters in all cases: scale not given: direction of the effect not stated beside the values
# [1] = target: Protein translocase subunit SecA (Escherichia coli (strain K12)) (UniProt P10408); test: Assay to Identify E. coli SecA ATPase Inhibitors; assay type: functional; details: 30 µM
# [2] = target: T1, Ubiquitin-activating enzyme e1, putative (Leishmania donovani (strain BPK282A1)) (UniProt E9BSI1); test: Leishmania donovani Ubiquitin Activating Enzyme (LdE1); assay type: functional; details: 30 µM
# T1 sequence (whole entry): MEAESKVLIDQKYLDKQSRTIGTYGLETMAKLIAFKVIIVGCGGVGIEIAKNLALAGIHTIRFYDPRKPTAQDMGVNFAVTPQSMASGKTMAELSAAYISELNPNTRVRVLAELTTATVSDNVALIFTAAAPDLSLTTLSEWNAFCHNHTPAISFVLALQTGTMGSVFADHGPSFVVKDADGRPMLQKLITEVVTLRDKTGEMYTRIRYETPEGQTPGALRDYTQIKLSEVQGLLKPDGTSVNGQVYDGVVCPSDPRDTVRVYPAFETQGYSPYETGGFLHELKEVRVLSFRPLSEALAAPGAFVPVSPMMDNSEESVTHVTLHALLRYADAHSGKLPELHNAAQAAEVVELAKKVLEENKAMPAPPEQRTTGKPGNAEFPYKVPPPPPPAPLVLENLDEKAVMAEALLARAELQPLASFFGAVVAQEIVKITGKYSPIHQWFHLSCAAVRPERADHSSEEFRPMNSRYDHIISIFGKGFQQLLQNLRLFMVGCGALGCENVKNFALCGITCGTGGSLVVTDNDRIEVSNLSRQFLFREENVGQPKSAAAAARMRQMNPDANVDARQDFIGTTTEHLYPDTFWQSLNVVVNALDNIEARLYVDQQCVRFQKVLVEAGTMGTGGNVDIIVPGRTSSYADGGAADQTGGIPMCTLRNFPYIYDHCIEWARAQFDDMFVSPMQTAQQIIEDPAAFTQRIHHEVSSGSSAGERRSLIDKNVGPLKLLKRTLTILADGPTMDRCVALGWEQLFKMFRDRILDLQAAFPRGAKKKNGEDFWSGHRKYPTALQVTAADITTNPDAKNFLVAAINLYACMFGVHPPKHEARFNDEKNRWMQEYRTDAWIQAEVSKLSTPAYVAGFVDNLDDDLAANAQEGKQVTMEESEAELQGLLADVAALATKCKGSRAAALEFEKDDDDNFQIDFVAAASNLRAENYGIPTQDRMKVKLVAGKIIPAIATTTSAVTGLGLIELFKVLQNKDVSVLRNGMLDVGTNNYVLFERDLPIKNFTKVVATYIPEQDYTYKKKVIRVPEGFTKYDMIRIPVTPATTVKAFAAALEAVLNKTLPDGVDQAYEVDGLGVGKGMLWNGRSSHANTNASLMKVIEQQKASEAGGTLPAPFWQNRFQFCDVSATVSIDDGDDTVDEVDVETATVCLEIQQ
# [3] = target: AMP-activated protein kinase, AMPK (Homo sapiens) (UniProt P54646+O43741+P54619+Q9UGJ0+Q9Y478+Q13131+Q9UGI9); test: AMP-dependent Kinase enzyme assay. An in vitro enzyme assay that detects ADP turnover that is directly proportional to AMPK activity. This uses naive AMPK that is activated during the assay with MK-8722; assay type: functional; details: 30 µM
# [4] = target: Sialic acid-binding Ig-like lectin 9 (Homo sapiens) (UniProt Q9Y336); test: Hs-Siglec9 ALPHAscreen SOP 20170721; details: 10 µM
# Trypanosoma cruzi = test: Trypanosoma cruzi phosphomannomutase and mannose-1-phosphate guanylyltransferase assay; assay type: functional; details: 10 µM
# [5] = target: T2, Arginase-2, mitochondrial (Homo sapiens) (UniProt P78540); test: in vitro enzyme assay to detect the production of urea directly proportional to the activity of Arginase II; assay type: functional; details: 33.3 µM; note: in the data most compounds retested in dose-response had high values
# T2 sequence (whole entry): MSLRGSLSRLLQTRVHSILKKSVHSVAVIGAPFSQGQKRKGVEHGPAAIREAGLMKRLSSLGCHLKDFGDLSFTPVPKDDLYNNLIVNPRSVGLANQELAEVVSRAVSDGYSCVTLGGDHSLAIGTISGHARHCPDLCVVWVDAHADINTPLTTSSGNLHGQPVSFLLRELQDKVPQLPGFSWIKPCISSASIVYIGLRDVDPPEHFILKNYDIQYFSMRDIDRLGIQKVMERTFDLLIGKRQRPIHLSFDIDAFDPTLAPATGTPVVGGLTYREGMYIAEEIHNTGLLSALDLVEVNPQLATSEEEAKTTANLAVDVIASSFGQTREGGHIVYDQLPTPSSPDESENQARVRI
# [6] = target: T3, Proteasome subunit beta (Trypanosoma cruzi) (UniProt O96673); test: Trypanosoma cruzi proteasome chymotrypsin-like activity (TcProtChymo) assay.; note: in the data most compounds retested in dose-response had high values; assay type: functional; details: 9.37 µM
# T3 sequence (whole entry): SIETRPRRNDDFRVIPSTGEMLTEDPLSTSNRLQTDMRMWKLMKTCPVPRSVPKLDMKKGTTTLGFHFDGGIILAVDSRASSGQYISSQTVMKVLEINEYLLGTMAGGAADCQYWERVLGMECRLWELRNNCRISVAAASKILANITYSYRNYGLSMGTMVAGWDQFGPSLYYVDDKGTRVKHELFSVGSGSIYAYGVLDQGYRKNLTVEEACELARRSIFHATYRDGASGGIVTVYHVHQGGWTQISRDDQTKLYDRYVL
# Homo sapiens = organism: Homo sapiens; test: To identify inhibition of the IFN signalling (Jak-Stat) pathway via expression of an eGFP reporter gene under the control of an IFN-stimulated response element (ISRE) containing MxA promoter.; assay type: functional; details: 30 µM
# [7] = target: T4, Tyrosyl-tRNA synthetase, putative (Trypanosoma cruzi (strain CL Brener)) (UniProt Q4DSP6); test: Trypanosoma cruzi tyrosyl tRNA synthetase (TcYRS) _High Tyrosine SOP; assay type: functional; details: 30 µM; note: in the data most compounds retested in dose-response had high values
# T4 sequence (whole entry): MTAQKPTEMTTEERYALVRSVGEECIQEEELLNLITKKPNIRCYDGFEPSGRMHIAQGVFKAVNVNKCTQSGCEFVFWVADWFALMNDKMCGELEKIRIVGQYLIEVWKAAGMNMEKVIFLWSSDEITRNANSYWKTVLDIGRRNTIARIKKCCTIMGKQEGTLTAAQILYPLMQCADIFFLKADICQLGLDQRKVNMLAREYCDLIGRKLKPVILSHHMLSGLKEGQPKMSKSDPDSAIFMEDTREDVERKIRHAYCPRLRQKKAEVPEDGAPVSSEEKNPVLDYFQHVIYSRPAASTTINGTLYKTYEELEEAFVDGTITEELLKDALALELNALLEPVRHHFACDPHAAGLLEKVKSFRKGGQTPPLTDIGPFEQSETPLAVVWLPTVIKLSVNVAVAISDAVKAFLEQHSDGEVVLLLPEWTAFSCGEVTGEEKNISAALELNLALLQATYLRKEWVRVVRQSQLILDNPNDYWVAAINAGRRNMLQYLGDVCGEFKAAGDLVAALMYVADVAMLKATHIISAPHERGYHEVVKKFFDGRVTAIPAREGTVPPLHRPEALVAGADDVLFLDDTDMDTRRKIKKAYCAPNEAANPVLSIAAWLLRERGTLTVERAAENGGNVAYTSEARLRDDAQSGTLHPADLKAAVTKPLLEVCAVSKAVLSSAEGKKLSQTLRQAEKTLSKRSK
# [8] = target: T4, Tyrosyl-tRNA synthetase, putative (Trypanosoma cruzi (strain CL Brener)); test: Trypanosoma cruzi tyrosyl tRNA synthetase (TcYRS) SOP; assay type: functional; details: 30 µM
# [9] = target: Chromo domain-containing protein 1 (Saccharomyces cerevisiae (strain ATCC 204508 / S288c) (Baker's yeast)) (UniProt P32657); test: ScCHD-1 Enzyme Inhibition Assay; assay type: functional; details: 30 µM; note: in the data most compounds retested in dose-response had high values
# Chain of Chromo domain-containing protein 1 (Saccharomyces cerevisiae (strain ATCC 204508 / S288c) (Baker's yeast)) (P32657 whole entry, the tested form may be a part): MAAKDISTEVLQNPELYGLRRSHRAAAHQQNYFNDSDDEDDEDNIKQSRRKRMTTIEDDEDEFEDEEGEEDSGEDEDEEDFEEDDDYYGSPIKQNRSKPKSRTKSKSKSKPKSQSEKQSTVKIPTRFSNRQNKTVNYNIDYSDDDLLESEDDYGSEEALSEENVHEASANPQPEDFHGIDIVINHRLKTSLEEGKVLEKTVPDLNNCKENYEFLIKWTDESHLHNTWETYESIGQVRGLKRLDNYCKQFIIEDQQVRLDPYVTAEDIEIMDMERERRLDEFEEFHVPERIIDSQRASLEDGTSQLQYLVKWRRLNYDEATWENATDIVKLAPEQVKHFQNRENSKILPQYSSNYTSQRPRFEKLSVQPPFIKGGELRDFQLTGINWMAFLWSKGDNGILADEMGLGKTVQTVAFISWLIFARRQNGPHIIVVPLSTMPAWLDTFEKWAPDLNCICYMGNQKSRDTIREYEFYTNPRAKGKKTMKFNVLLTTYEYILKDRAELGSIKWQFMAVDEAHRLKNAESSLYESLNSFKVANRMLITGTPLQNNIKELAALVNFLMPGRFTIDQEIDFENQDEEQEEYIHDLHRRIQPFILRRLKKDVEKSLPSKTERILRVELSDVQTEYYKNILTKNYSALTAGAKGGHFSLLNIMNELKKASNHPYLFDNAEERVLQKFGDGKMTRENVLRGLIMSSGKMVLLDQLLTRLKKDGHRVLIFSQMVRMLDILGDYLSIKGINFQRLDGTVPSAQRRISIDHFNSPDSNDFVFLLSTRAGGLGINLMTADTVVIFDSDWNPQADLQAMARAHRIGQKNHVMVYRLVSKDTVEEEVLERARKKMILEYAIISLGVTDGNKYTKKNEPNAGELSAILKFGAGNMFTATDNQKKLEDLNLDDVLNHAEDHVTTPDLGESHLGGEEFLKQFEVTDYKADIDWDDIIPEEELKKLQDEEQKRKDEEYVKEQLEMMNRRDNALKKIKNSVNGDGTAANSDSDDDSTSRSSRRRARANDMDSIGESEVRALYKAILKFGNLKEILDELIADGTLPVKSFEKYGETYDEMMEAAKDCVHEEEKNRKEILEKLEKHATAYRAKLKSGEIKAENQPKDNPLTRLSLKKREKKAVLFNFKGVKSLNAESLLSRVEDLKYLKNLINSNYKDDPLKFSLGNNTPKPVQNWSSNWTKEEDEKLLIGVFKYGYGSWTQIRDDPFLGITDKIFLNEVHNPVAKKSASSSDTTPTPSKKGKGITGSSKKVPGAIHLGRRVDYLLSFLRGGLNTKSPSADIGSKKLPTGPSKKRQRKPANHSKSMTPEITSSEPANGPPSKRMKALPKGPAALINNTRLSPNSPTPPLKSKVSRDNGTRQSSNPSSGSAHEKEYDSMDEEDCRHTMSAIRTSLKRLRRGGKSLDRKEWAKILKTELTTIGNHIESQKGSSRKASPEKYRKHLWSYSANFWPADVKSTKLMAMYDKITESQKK
# Chain of Sialic acid-binding Ig-like lectin 9 (Homo sapiens) (Q9Y336 whole entry): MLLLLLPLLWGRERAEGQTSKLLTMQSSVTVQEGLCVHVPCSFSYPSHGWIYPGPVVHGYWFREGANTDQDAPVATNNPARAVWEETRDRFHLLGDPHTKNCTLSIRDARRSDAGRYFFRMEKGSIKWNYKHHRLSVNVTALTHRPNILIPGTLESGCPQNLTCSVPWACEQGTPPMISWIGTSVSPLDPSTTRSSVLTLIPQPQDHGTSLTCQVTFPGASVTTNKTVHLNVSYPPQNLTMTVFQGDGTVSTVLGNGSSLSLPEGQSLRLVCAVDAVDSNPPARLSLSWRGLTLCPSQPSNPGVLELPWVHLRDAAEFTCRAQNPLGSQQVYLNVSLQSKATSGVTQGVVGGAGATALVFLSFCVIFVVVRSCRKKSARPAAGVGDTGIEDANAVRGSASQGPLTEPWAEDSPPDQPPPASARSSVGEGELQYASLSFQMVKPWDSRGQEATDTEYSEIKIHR
# Chain of Protein translocase subunit SecA (Escherichia coli (strain K12)) (P10408 whole entry): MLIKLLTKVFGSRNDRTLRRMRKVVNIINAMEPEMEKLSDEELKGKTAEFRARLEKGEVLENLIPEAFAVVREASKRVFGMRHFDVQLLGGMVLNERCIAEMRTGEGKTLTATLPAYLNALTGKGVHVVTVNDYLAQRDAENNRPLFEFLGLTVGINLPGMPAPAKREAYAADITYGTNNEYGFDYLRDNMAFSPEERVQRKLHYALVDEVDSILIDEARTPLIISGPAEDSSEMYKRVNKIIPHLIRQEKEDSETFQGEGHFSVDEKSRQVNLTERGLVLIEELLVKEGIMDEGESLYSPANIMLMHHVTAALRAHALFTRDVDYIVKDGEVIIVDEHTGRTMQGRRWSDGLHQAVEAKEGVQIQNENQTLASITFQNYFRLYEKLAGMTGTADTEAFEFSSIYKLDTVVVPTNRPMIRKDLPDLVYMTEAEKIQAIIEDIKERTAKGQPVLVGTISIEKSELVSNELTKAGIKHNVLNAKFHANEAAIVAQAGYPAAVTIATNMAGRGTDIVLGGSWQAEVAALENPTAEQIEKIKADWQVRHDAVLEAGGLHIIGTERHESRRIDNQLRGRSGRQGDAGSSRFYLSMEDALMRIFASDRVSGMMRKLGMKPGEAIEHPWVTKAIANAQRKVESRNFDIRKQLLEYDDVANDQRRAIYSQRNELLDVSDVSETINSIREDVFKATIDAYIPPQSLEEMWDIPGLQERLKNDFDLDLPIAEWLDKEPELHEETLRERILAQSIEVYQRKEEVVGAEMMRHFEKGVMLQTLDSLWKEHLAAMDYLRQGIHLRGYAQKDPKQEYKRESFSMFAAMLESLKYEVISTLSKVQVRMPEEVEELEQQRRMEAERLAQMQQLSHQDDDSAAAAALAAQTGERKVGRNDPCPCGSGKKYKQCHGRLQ
smiles,measurement,setting,value
CC(C)(C)OC(=O)N1CCCC[C@H]1C(=O)NCc1nccs1,Percent Effect,[1],-0.685%
same,Percent Effect,[2],0%
same,Percent Effect,[3],-2.33%
same,Percent Effect,[4],5.11%
same,Percent Effect,Trypanosoma cruzi,5.18%
same,Percent Effect,[5],16.6%
same,Percent Effect,[6],0.944%
same,Percent Effect,Homo sapiens,-20.1%
same,Percent Effect,[7],4.3%
same,Percent Effect,[8],8.64%
same,Percent Effect,[9],-4.5%
NC(=O)N1CC[C@H](O)[C@@H]1Cc1cccnc1,Percent Effect,[1],-2.51%
same,Percent Effect,[2],2.7%
same,Percent Effect,[3],6.84%
same,Percent Effect,[4],-5.75%
same,Percent Effect,Trypanosoma cruzi,-9.48%
same,Percent Effect,[5],4.78%
same,Percent Effect,[6],24%
same,Percent Effect,Homo sapiens,5.65%
same,Percent Effect,[7],0%
same,Percent Effect,[8],7.69%
same,Percent Effect,[9],-2.76%
O=C(NCCc1cccs1)[C@H]1CO[C@H]2CCNC[C@H]2C1,Percent Effect,[1],0.545%
same,Percent Effect,[2],13.5%
same,Percent Effect,[3],0.0792%
same,Percent Effect,[4],-4.42%
same,Percent Effect,Trypanosoma cruzi,-4.99%
same,Percent Effect,[5],6.05%
same,Percent Effect,[6],19.4%
same,Percent Effect,Homo sapiens,12.4%
same,Percent Effect,[7],1.08%
same,Percent Effect,[8],10.3%
same,Percent Effect,[9],-2.47%
Cc1ccccc1Oc1ncccc1CNS(C)(=O)=O,Percent Effect,[1],-5.18%
same,Percent Effect,[2],15.6%
same,Percent Effect,[3],-0.858%
same,Percent Effect,[4],12.6%
same,Percent Effect,Trypanosoma cruzi,8.16%
same,Percent Effect,[5],-8.28%
same,Percent Effect,[6],1.33%
same,Percent Effect,Homo sapiens,0.0503%
same,Percent Effect,[7],5.38%
same,Percent Effect,[8],11.1%
same,Percent Effect,[9],-7.62%
CNC(=O)c1ccc(C2CN(C(=O)c3cncs3)CCO2)nc1 (stereo not given),Percent Effect,[1],-2.48%
same,Percent Effect,[2],20.3%
same,Percent Effect,[3],5.67%
same,Percent Effect,[4],6.66%
same,Percent Effect,Trypanosoma cruzi,1.19%
same,Percent Effect,[5],-1.62%
same,Percent Effect,[6],11.1%
same,Percent Effect,Homo sapiens,-10%
same,Percent Effect,[7],2.15%
same,Percent Effect,[8],16.9%
same,Percent Effect,[9],-16.6%
Cc1ccccc1-n1ncc(C(=O)N2CCCC2c2cnn(C)c2)c1C (stereo not given),Percent Effect,[1],-1.92%
same,Percent Effect,[2],10.8%
same,Percent Effect,[3],-5.91%
same,Percent Effect,[4],-5.79%
same,Percent Effect,Trypanosoma cruzi,7.71%
same,Percent Effect,[5],-0.924%
same,Percent Effect,[6],5.57%
same,Percent Effect,Homo sapiens,-8.29%
same,Percent Effect,[7],3.96%
same,Percent Effect,[8],18.3%
same,Percent Effect,[9],-5.96%
Cc1noc([C@@H]2CC[C@@H]3[C@@H](CCN3S(=O)(=O)C3CC3)O2)n1,Percent Effect,[1],0.234%
same,Percent Effect,[2],8.11%
same,Percent Effect,[3],10.7%
same,Percent Effect,[4],-3.31%
same,Percent Effect,Trypanosoma cruzi,-4.3%
same,Percent Effect,[5],3.33%
same,Percent Effect,[6],17.2%
same,Percent Effect,Homo sapiens,4.51%
same,Percent Effect,[7],5.94%
same,Percent Effect,[8],11%
same,Percent Effect,[9],6.55%
CCN1C(=O)CCC12CCCN(Cc1nccs1)CC2 (stereo not given),Percent Effect,[1],-5.45%
same,Percent Effect,[2],8%
same,Percent Effect,[3],11.7%
same,Percent Effect,[4],0.513%
same,Percent Effect,Trypanosoma cruzi,2.56%
same,Percent Effect,[5],-0.699%
same,Percent Effect,[6],8.37%
same,Percent Effect,Homo sapiens,9.53%
same,Percent Effect,[7],7.45%
same,Percent Effect,[8],16.7%
same,Percent Effect,[9],-1.64%
Cc1nccc(C(=O)N2CCCN(Cc3cnn(C(C)C)c3)CC2)n1,Percent Effect,[1],-7.35%
same,Percent Effect,[2],-8.11%
same,Percent Effect,[3],0.58%
same,Percent Effect,[4],14.6%
same,Percent Effect,Trypanosoma cruzi,-2.93%
same,Percent Effect,[5],-0.833%
same,Percent Effect,[6],7.35%
same,Percent Effect,Homo sapiens,1.24%
same,Percent Effect,[7],5.94%
same,Percent Effect,[8],11%
same,Percent Effect,[9],6.2%
CN(C)CC1CN(c2cnc3ccccc3n2)CCO1 (stereo not given),Percent Effect,[1],-0.138%
same,Percent Effect,[2],22.8%
same,Percent Effect,[3],-4.08%
same,Percent Effect,[4],-7.06%
same,Percent Effect,Trypanosoma cruzi,3.49%
same,Percent Effect,[5],6.84%
same,Percent Effect,[6],12.7%
same,Percent Effect,Homo sapiens,19.6%
same,Percent Effect,[7],7.39%
same,Percent Effect,[8],26.6%
same,Percent Effect,[9],-5.98%
